According to ChEMBL document CHEMBL3988442, “University of Dundee, Small-Polar-MMV Screening Library” (2021):

Target: T1, Methionyl-tRNA synthetase, putative (Leishmania donovani (strain BPK282A1)) (UniProt E9BF75)
T1 sequence (whole entry): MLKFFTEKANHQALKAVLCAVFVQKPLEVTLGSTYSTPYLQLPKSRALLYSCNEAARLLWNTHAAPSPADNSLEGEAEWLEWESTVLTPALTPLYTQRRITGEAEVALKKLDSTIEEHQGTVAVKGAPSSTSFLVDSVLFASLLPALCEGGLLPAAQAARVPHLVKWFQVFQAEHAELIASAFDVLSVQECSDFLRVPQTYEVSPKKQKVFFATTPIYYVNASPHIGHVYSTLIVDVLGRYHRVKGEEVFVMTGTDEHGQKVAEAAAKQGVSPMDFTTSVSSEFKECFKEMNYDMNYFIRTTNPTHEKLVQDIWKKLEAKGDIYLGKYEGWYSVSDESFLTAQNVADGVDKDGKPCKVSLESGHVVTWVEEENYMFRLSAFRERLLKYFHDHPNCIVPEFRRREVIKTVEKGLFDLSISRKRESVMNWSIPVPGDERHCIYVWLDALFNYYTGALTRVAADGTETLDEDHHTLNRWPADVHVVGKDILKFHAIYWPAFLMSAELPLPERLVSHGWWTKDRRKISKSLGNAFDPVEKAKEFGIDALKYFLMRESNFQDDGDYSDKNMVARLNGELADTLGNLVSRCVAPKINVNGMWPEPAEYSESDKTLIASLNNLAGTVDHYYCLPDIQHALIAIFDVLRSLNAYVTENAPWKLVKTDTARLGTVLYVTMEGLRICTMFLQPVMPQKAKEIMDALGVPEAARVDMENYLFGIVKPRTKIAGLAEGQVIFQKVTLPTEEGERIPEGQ
Experiment: Leishmania donovani Methionine tRNA synthetase (LdMetRS):v7. Dose response assay
Format: functional
Parameters: conc 80 nM, time 150 minutes

Nc1nc(-c2cccs2)cc(C(F)(F)F)n1
PXC50 (MAX_EFFECT 6.382978723): < 4 | PXC50 (MAX_EFFECT 7.772020725): < 4

CCOC(=O)CCN(C)c1nc(C)nc2sc(-c3ccccc3)cc12
PXC50 (MAX_EFFECT 45.45454545): < 4 | PXC50 (MAX_EFFECT 46.44808743): < 4

Cn1cc(CN2CCC(F)(F)C3(CCN(c4ncc(F)cn4)C3)C2)cn1 (centres undefined)
PXC50 (MAX_EFFECT 3.286384977): < 4 | PXC50 (MAX_EFFECT 5.740740741): < 4

COc1cccc(-c2cc(C(F)(F)F)nc(N3CCCC3)n2)c1
PXC50 (MAX_EFFECT 5.303030303): < 4 | PXC50 (MAX_EFFECT 7.142857143): < 4

Cc1nc(N2CCC(C(O)CC(C)C)CC2)c2ccsc2n1 (centres undefined)
PXC50 (MAX_EFFECT 3.626943005): < 4 | PXC50 (MAX_EFFECT 4.255319149): < 4

OCCNc1nccc(Nc2ccc(F)c(F)c2)n1
PXC50 (MAX_EFFECT 5.420560748): < 4

Cc1ccc(N2CCC3(CN(Cc4cccs4)CCC3(F)F)C2)nn1 (centres undefined)
PXC50 (MAX_EFFECT 4.988662132): < 4 | PXC50 (MAX_EFFECT 10.8411215): < 4

Cc1nc(N2CCNC(=O)C2)c2c(CC(C)C)csc2n1
PXC50 (MAX_EFFECT 4.371584699): < 4 | PXC50 (MAX_EFFECT 6.951871658): < 4

Cc1nc(NCCCS(N)(=O)=O)c2c(-c3cccs3)csc2n1
PXC50 (MAX_EFFECT 6.297229219): < 4 | PXC50 (MAX_EFFECT 6.870229008): < 4

Cc1nc(N(Cc2ccncc2)CC2CCCO2)c2ccsc2n1 (centres undefined)
PXC50 (MAX_EFFECT 13.31592689): < 4 | PXC50 (MAX_EFFECT 17.75456919): < 4

CC1CCc2c(sc3nc(CN4CCOCC4)nc(NCC4CC4)c23)C1 (centres undefined)
PXC50 (MAX_EFFECT 17.08542714): < 4 | PXC50 (MAX_EFFECT 17.93611794): < 4

CN(C)CCNC(=O)c1ccc2ccc(N(C)CC3CC3)n2c1
PXC50 (MAX_EFFECT 42.17687075): < 4 | PXC50 (MAX_EFFECT 43.73831776): < 4

Cc1ccc(-c2ncc(CNc3cnccc3CO)s2)o1
PXC50 (MAX_EFFECT 7.511737089): < 4 | PXC50 (MAX_EFFECT 8.703703704): < 4

Cc1ccc(-c2ncc(CNc3cnccc3CO)s2)cc1
PXC50 (MAX_EFFECT 7.042253521): < 4 | PXC50 (MAX_EFFECT 10.18518519): < 4

CN(c1ncnc2sccc12)C1CCCN(c2cccnn2)C1 (centres undefined)
PXC50 (MAX_EFFECT 11.26760563): < 4 | PXC50 (MAX_EFFECT 18.33333333): < 4

Cc1nc(NCC2COCCO2)c2c3c(sc2n1)CCC3 (centres undefined)
PXC50 (MAX_EFFECT 5.303030303): < 4 | PXC50 (MAX_EFFECT 6.632653061): < 4

Nc1noc2ccc(-c3cnc4ccc(NCC5CC5)nn34)cc12
PXC50 (MAX_EFFECT 32.56997455): < 4 | PXC50 (MAX_EFFECT 37.71929825): < 4

Cc1nc(N2CCC3(CC2)OCCO3)c2c(-c3cccs3)csc2n1
PXC50 (MAX_EFFECT 10.43256997): < 4 | PXC50 (MAX_EFFECT 13.35012594): < 4

CN(CC1CC1)c1ccc2ccc(C(=O)NC3CCCCC3)cn12
PXC50 (BOTTOM 1.124026448, HILLSLOPE 1.465093934, MAX_EFFECT 59.86394558, TOP 70.1166241): 4.49 | PXC50 (BOTTOM 5.503846383, HILLSLOPE 1.186903167, MAX_EFFECT 58.31775701, TOP 100.0): 4.05

Clc1ccccc1CN1CCc2nc(Nc3ccccc3)ncc2C1
PXC50 (MAX_EFFECT 23.92344498): < 4 | PXC50 (MAX_EFFECT 25.2285192): < 4

COc1cc2ccc(N3CCN(S(C)(=O)=O)CC3)n2cc1C(=O)NC1CCCC1
PXC50 (BOTTOM 1.185639049, HILLSLOPE 1.624291099, MAX_EFFECT 57.89473684, TOP 63.90970976): 4.71 | PXC50 (BOTTOM -1.038445777, HILLSLOPE 1.129445656, MAX_EFFECT 51.04166667, TOP 100.0): 4.35

Cc1nc(NC(CC(C)C)C(=O)O)c2c3c(sc2n1)CCCC3 (centres undefined)
PXC50 (MAX_EFFECT 16.83673469): < 4 | PXC50 (MAX_EFFECT 16.91919192): < 4

CCc1nc(N2CCC(C(=O)O)CC2)c2c3c(sc2n1)CCC3
PXC50 (MAX_EFFECT 11.47540984): < 4 | PXC50 (MAX_EFFECT 12.29946524): < 4

Cc1nc(NCCC(=O)NC(C)C)c2c3c(sc2n1)CCC3
PXC50 (MAX_EFFECT -1.058201058): < 4 | PXC50 (MAX_EFFECT -2.133333333): < 4

Nc1noc2ccc(-c3cnc4ccc(NC5CC5)nn34)cc12
PXC50 (MAX_EFFECT 22.39185751): < 4 | PXC50 (MAX_EFFECT 25.87719298): < 4

CS(=O)(=O)Nc1cccc2c(=O)cc(C(=O)NCC3CCCCC3)oc12
PXC50 (MAX_EFFECT 0.797448166): < 4 | PXC50 (MAX_EFFECT 2.111324376): < 4

O=C(NCC1CCCCN1C(=O)c1cccc2ccccc12)c1ccccc1 (centres undefined)
PXC50 (BOTTOM 0.770786067, HILLSLOPE 2.128077678, MAX_EFFECT 96.73659674, TOP 102.5562093): 4.68 | PXC50 (BOTTOM 1.426381969, HILLSLOPE 1.713383958, MAX_EFFECT 97.20930233, TOP 108.6916663): 4.55

Cc1cc(C)n(-c2nc(N3CCCC3)c3c4c(sc3n2)CCCC4)n1
PXC50 (MAX_EFFECT 18.42105263): < 4 | PXC50 (MAX_EFFECT 18.75): < 4

Cc1nc(N2CCCCCC2)c2ccsc2n1
PXC50 (MAX_EFFECT 9.6): < 4 | PXC50 (MAX_EFFECT 10.05291005): < 4

Cc1sc2nc(CN(C)Cc3ccc(C(F)(F)F)cc3)nc(N)c2c1C
PXC50 (MAX_EFFECT 10.05291005): < 4 | PXC50 (MAX_EFFECT 12.8): < 4
